# Assay results reported in the supplement of paper PMC10127200.
# Values joined by “and” are separate entries in the source; they are usually repeats but may differ in a detail not shown here. Equal values may be shown once. Where a name gives a salt, the structure may show the parent alone.
# Legend:
# Test in all cases: Euclidean distance of Cell Painting phenotypic profile (signed KS, 77 features) to DMSO centroid (dimensionless distance); 5 or 10 uM (library dependent); higher = stronger phenotypic change vs DMSO (phenoactivity)
# Details in all cases: 48 h
# 786-O = test system: 786-O
# Summary of the method: (§1)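 Library compounds were applied at 10 or 5 uM, depending on the library, with 0.1% DMSO final, for 48 h to five cancer lines and a healthy fibroblast line. After staining, cells were imaged confocally at 20X across 9 fields per well, and Harmony extracted 77 features, each scored as a signed Kolmogorov-Smirnov statistic against vehicle wells on the same plate. Phenoactivity is the Euclidean distance between each profile and the median vehicle profile, with profiles first plate-position corrected, correlation-weighted and averaged over replicates at the top dose.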
# A549 = test system: A549
# Summary of the method: as §1
# DU145 = test system: DU145
# Summary of the method: as §1
# FB = test system: FB
# Summary of the method: as §1
# HEPG2 = test system: HEPG2
# Summary of the method: as §1
# OVCAR4 = test system: OVCAR4
# Summary of the method: as §1
Compound,Euclidean distance (786-O),Euclidean distance (A549),Euclidean distance (DU145),Euclidean distance (FB),Euclidean distance (HEPG2),Euclidean distance (OVCAR4)
c1ccc2[nH]c(-c3cscn3)nc2c1 [Thiabendazole],1.16,0.753,1.31,1.1,1.93,0.914
N=C(N)NC(=O)c1nc(Cl)c(N)nc1N [Amiloride HCl dihydrate],1.53,1.27,1.11,1.58,0.663,1.28
N=C(N)Nc1ccc(C(=O)Oc2ccc3cc(C(=N)N)ccc3c2)cc1 [Nafamostat Mesylate],1.58,1.62,1.06,1.02,0.93,1.24
Cc1cc(Cn2cnc3c2CC(C(=O)O)N(C(=O)C(c2ccccc2)c2ccccc2)C3)ccc1N(C)C (centres undefined),0.67,1.03,1.03,1.08,0.529,0.828
CN1C(=O)CC(c2ccccc2)C1=O (centres undefined) [Phensuximide],0.788,1.12,1.01,0.827,0.849,0.954
NCC(=O)Nc1ccc(-n2nc(C(F)(F)F)cc2-c2ccc3c(ccc4ccccc43)c2)cc1,1.57,1.4,0.783,1.33,1.34,1.38
CCOC(=O)N1c2ccc(C(F)(F)F)cc2[C@@H](N(Cc2cc(C(F)(F)F)cc(C(F)(F)F)c2)C(=O)OC)C[C@H]1CC [Torcetrapib],1.3,0.836,1.01,0.99,0.467,1.29
COc1cc(NC(=O)c2ccccn2)ccc1Cl,1.08,0.966,0.845,1.02,0.638,1.19
O=C(Nc1ccccc1)OCC(CN1CCCCC1)OC(=O)Nc1ccccc1 (centres undefined) [Diperodon HCl],1.03,1.43,1.31,1.59,0.984,1.64
Cc1[nH]c(=O)c(C#N)cc1-c1ccncc1 [Milrinone],0.957,0.855,0.761,0.918,0.762,0.888
CC1CC(OC(=O)C(O)c2ccccc2)CC(C)(C)C1 (centres undefined) [Cyclandelate],1.19,1.12,1.02,0.843,0.782,1.02
C[C@@H]1CCN(C(=O)CC#N)C[C@@H]1N(C)c1ncnc2[nH]ccc12,0.925 and 0.548,0.553 and 0.511,1.04 and 0.639,0.618 and 0.551,0.886 and 0.785,0.908 and 0.677
c1cc(CN2CCCNCCNCCCNCC2)ccc1CN1CCCNCCNCCCNCC1 [Plerixafor 8HCl (AMD3100 8HCl)],1.37,1.38,0.691,1.5,0.69,1.7
NCCS [Cysteamine HCl],0.86,0.424,0.624,1.02,0.897,1.07
CC(C)(C)NC[C@H](O)c1ccc(O)c(CO)c1 [levalbuterol tartrate],0.685,0.326,0.582,0.969,0.566,0.907
COc1ccnc(C[S+]([O-])c2nc3cc(OC(F)F)ccc3[nH]2)c1OC (centres undefined) [Pantoprazole],1.16,0.522,0.784,0.822,1.62,1.62
CCCCS(=O)(=O)N[C@@H](Cc1ccc(OCCCCC2CCNCC2)cc1)C(=O)O [Tirofiban Hydrochloride],1,1.07,1.77,1.22,0.871,1.39
CC(C)(Oc1ccc(Cl)cc1)C(=O)O [Clofibric Acid],0.903,0.74,0.644,0.793,0.498,0.547
Cc1c(-c2ccc(O)cc2)n(Cc2ccc(OCCN3CCCCCC3)cc2)c2ccc(O)cc12 [Bazedoxifene HCl],5.12,4.91,3.42,4.82,4.62,4.32
CCOC(=O)OC(C)OC1=C(C(=O)Nc2ccccn2)N(C)S(=O)(=O)c2ccccc21 (centres undefined) [Ampiroxicam],1.26,1.35,0.928,0.606,0.41,1.47
CC(=C(CCO)SSCC1CCCO1)N(C=O)Cc1cnc(C)nc1N (stereo in doubt) [Fursultiamine],1.19,0.749,0.785,1.06,0.579,1.17
CCCCNc1ccc(C(=O)OCCN(C)C)cc1 [Tetracaine HCl],0.993,0.918,0.964,1.06,0.941,1.79
N[C@@]1(C(=O)O)CS(=O)(=O)[C@H]2[C@H](C(=O)O)[C@H]21,0.494,1.32,0.671,0.749,0.743,0.75
CC(C(=O)O)c1cccc(C(=O)c2ccccc2)c1 (centres undefined) [Ketoprofen],1.28,0.765,2.29,0.989,0.77,1.42
CCCCOc1ccc(CC(=O)NO)cc1 [Bufexamac],1.36,1.11,0.87,1.25,0.883,1.39

Compound,Euclidean distance (786-O),Euclidean distance (A549),Euclidean distance (DU145),Euclidean distance (FB),Euclidean distance (HEPG2),Euclidean distance (OVCAR4)
CC1(C)OC(=O)NC1=O [5.5-Dimethyloxazolidine-2.4-dione],0.865,0.849,1.06,1.02,0.557,0.894
NCCCS(=O)(=O)O [Homotaurine],1.14,1.27,0.97,0.97,0.248,1.36
C[C@@H](Oc1cc(-c2cnn(C3CCNCC3)c2)cnc1N)c1c(Cl)ccc(F)c1Cl,3.69,4.3,3.56,5.27,4.27,4.15
CC1(C)CCC2=C(O1)c1ccccc1C(=O)C2=O [Beta-Lapachone],3.88,5.17,7.8,4.08,4.33,5.57
O=C(O[C@@H]1C[C@@H]2C[C@H]3C[C@H](C1)N2CC3=O)c1c[nH]c2ccccc12 [Dolasetron],1.37,2.35,2.37,1.37,0.624,2.04
CC1(C)CC(=O)c2c(C(F)(F)F)nn(-c3ccc(C(N)=O)c(N[C@H]4CC[C@H](O)CC4)c3)c2C1,3.06,2.99,3.09,3.59,3.83,2.73
COc1ccc(S(=O)(=O)Nc2cccnc2Nc2ccc(O)cc2)cc1,2.73,2.61,3.18,2.99,3.33,3.12
CC1(C)CC(Oc2ccc(-c3ccc(-c4cn[nH]c4)cc3O)nn2)CC(C)(C)N1 [Branaplam (LMI070)],2.88,2.86,4.33,3.24,3.03,3.09
Cc1onc(-c2c(F)cccc2Cl)c1C(=O)N[C@@H]1C(=O)N2[C@@H]1SC(C)(C)[C@@H]2C(=O)O [Flucloxacillin sodium],1.14,0.772,1.17,1.12,0.664,1.72
CCCCCCCCCCCCCCCCCCOP(=O)([O-])OC1CC[N+](C)(C)CC1 [Perifosine (KRX-0401)],1.95,1.09,0.853,1.23,2.19,1.79
C[C@]12CCC(=O)C=C1CC[C@@H]1[C@@H]2C(=O)C[C@@]2(C)[C@H]1CC[C@]2(O)C(=O)CO [Cortisone],1.73,0.941,1.11,1.27,0.411,1
CCCNCC(O)COc1ccccc1C(=O)CCc1ccccc1 (centres undefined) [Propafenone HCl],1.59,1.51,1.37,1.36,0.85,1.26
CCOC(=O)[C@H](CCc1ccccc1)N[C@@H](C)C(=O)N1[C@H](C(=O)O)C[C@H]2CCCC[C@@H]21 [Trandolapril],1.34,0.478,0.864,0.819,0.562,0.99
COc1ccc(-c2cc(=S)ss2)cc1 [Anethole trithione],1.49,1.04,1.18,1.03,0.61,1.06
CC(C)N(CCC(=O)c1ccc2ccccc2c1)Cc1ccccc1,1.68,1.15,0.815,1.33,0.594,0.928
Oc1c(I)cc(Cl)c2cccnc12 [Clioquinol],1.29,1.03,1.05,1.37,0.894,1.24
O=C(O)c1ccc2nc(-c3cc(Cl)cc(Cl)c3)oc2c1 [Tafamidis],1.52,0.941,1.1,0.77,0.971,1.21
Nc1ncccc1-c1nc2ccc(-c3ccccc3)nc2n1-c1ccc(C2(N)CCC2)cc1 [Miransertib (ARQ 092) HCl],4.75,4.1,2.87,4.17,4.52,3.46
COC(=O)[C@H]1[C@H]2C[C@@H]3c4[nH]c5cc(OC)ccc5c4CCN3C[C@H]2C[C@@H](OC(=O)c2cc(OC)c(OC)c(OC)c2)[C@@H]1OC [Reserpine],1.54,1.58,1.94,1.51,0.642,1.29
COc1ccc(-c2oc3c(CC=C(C)C)c(O[C@@H]4O[C@H](CO)[C@@H](O)[C@H](O)[C@H]4O)cc(O)c3c(=O)c2O[C@@H]2O[C@@H](C)[C@H](O)[C@@H](O)[C@H]2O)cc1 [Icariin],0.632,0.62,0.973,0.818,0.96,0.993
CC(=O)Oc1ccccc1C(=O)O [Aspirin],0.701,0.531,0.625,0.734,0.608,0.816
CC1=CC(=O)c2ccccc2C1=O [Menadione],1.12,0.782,0.587,1.16,0.759,2.12
CCCN(CCc1cccs1)[C@H]1CCc2c(O)cccc2C1 [Rotigotine],0.962,0.896,0.662,0.9,0.437,0.97
CC/C(=C(\c1ccc(O)cc1)c1ccc(OCCNC)cc1)c1ccccc1 [Endoxifen HCl],4.21,3.39,2.59,3.3,4.86,3.32
